Here are results for four molecules from PubChem BioAssay.

The source made the active and inactive calls. Unless noted, the rule behind the calls is not given here.

In experiment [1] the test system is Wnt5a (protein binding on small-molecule microarray). The experiment is described as follows: Wnt5a binders on small-molecule microarray, primary screen, biophysical, 635/667 nm fluorescence (AID 1142).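 Note: fluorescence read at 667 nm with signal to noise per printed feature.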 Particulars: 635 nm fluorescence, higher = more signal.
Experiment [2] in a line: cell viability in Huh7 cells, primary screen, cytotoxicity control for HCV replication inhibitor project, CellTiter-Glo luminescence, basal, 48 h (AID 1143).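 Note: Huh7 hepatoma cells carrying a hepatitis C replication reporter with no stimulus; test concentration not given here.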 The conditions noted are these: Huh7 HCV replicon, higher = more signal, called active from +8 up or from −8 down. (In general: ATP-based viability assays read luminescence as a measure of living cells.)
Experiment [3] can be described thus: P. aeruginosa biofilm formation inhibitors, primary screen, PAO1 strain, BacTiter-Glo luminescence, LB-PBS (AID 1144). Particulars: 12 h, higher = more signal.
A short description of experiment [4]: CREB reporter modulators without forskolin, primary screen, cell-based, PC12, CRE-LacZ reporter, unstimulated (AID 1145). Particulars: no forskolin, luminescence, 4.5 h, higher = more signal, called active from +8 up or from −8 down.
Experiment [5] in a line: CREB reporter modulators under forskolin, primary screen, cell-based, PC12, CRE-LacZ reporter, forskolin-stimulated (AID 1146).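 Note: PC12 cells with 6xCRE LacZ reporter stimulated by forskolin 10 µM; beta-galactosidase reporter signal reflecting CREB driven transcription.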 The conditions noted are these: luminescence, 4.5 h, higher = more signal, called active from +8 up or from −8 down.
For experiment [6], the target named is Streptavidin (Streptomyces avidinii) (UniProt P22629). Briefly: streptavidin binders on small-molecule microarray, primary screen, artefact control for SMM compound annotation, biophysical, 635/667 nm fluorescence (AID 1147).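 Note: signal reflects streptavidin binding to arrayed compounds as a control protein.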 The conditions noted are these: streptavidin binding, higher = more signal.
Chain of Streptavidin (Streptomyces avidinii) (P22629 whole entry, looked up): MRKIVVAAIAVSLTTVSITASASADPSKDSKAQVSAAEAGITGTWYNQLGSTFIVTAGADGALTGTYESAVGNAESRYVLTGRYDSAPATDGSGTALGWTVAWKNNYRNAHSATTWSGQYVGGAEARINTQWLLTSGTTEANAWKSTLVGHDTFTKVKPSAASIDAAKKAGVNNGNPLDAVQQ
Experiment [7] is described as follows: small-molecule binders of probe aInhba, primary screen, biochemical, small-molecule microarray, 635/667 nm fluorescence (AID 1148).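 Note: score merges 667nm spot fluorescence with signal-to-noise for antibody binding to printed compounds.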 The conditions noted are these: higher = more signal.
Experiment [8] concerns the target Torsin-1A (Homo sapiens) (UniProt O14656). Briefly: torsin A binders from cell lysate, primary screen, small-molecule microarray, wild-type, 635/667 nm (AID 1149). The conditions noted are these: COS7 hTOR1A-WT lysate, 635 nm fluorescence, higher = more signal.
Experiment [9] has the same target. Briefly: small-molecule binders of mutant TOR1A in lysate, primary screen, cell lysate, small-molecule microarray, COS7 lysate, 635/667 nm fluorescence (AID 1150).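 Note: score pools 667 nm emission and signal to noise measuring lysate protein binding.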 Particulars: COS7 hTOR1A mutant lysate, 635 nm fluorescence, higher = more signal.
In experiment [10] the test system is Sonic hedgehog protein (Shh). Briefly: small-molecule binders of Shh protein, primary screen, biochemical, small-molecule microarray, 635/667 nm fluorescence (AID 1151).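 Note: Shh protein binding to compounds spotted on small-molecule microarray slides; score combines spot fluorescence intensity with signal-to-noise across triplicate slides.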 Particulars: small-molecule microarray binding, 635 nm fluorescence; higher = more signal.
Experiment [11] in a line: E. coli DRC41 culture turbidity changes, primary screen, E. coli filamentation inducer project, strain DRC41, OD650, 48 h (AID 1152).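 Note: E. coli MC1000 strain DRC41 lacking acrAB efflux pump and sulA.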 The conditions noted are these: E. coli DRC41 (acrAB sulA), higher = more signal, called active from +8 up or from −8 down.
Experiment [12] is described as follows: small-molecule binders of probe aLefty1, primary screen, biochemical, small-molecule microarray, 635/667 nm fluorescence (AID 1153).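 Note: score merges spot fluorescence with signal-to-noise ratio from the scanned slide images.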 Particulars: higher = more signal.
Experiment [13] in a line: PSAC antagonists in infected red cells, primary screen, cell-based, P. falciparum Indochina, OD700, 1 h (AID 1154). The conditions noted are these: P. falciparum Indochina infected RBC osmotic lysis, higher = more signal, called active from +8 up or from −8 down.
Experiment [14] in a line: PSAC antagonists in infected red cells, primary screen, cell-based, P. falciparum Indochina, OD700, 2 h (AID 1155).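 Note: lysis reports solute entry through the parasite surface anion channel PSAC; channel blockers reduce lysis of infected cells.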 Particulars: P. falciparum Indochina infected erythrocytes, osmotic lysis OD700; higher = more signal, called active from +8 up or from −8 down.
Experiment [15] can be described thus: osmotic lysis modulators in infected erythrocytes, primary screen, PSAC antagonist project, cell-based, P. falciparum Indochina, OD700, 3 h (AID 1156). The conditions noted are these: higher = more signal, called active from +8 up or from −8 down.
The nature of experiment [16]: PSAC antagonists in infected red cells, primary screen, cell-based, P. falciparum Indochina, OD700, 18 h (AID 1157). The conditions noted are these: P. falciparum Indochina infected erythrocytes, osmotic lysis OD700, 18 h; higher = more signal, called active from +8 up or from −8 down.
Experiment [17] can be described thus: modulators of S6 phosphorylation in cells, primary screen, cell-based, A549, cytoblot, luminescence, serum-stimulated (AID 1158).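 Note: serum-stimulated A549 lung adenocarcinoma cells; signal is phosphorylated S6 detected by cytoblot immunostaining with HRP secondary.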 The conditions noted are these: A549 phospho-S6 cytoblot, 5 h, higher = more signal.
Experiment [18] has as its target NADPH oxidase 2 (Homo sapiens) (UniProt P04839). Briefly: NOX2-dependent H2O2 signal modulators, primary screen, NOX inhibitor project, cell-based, HEK293-NOX2, PMA-stimulated, Amplex Red fluorescence (AID 1159). Note: test concentration not given here. Particulars: 45 min, higher = more signal, called active from +8 up or from −8 down.
Experiment [19] addresses NADPH oxidase 4 (Homo sapiens) (UniProt Q9NPH5). The experiment is described as follows: NOX4-dependent H2O2 signal modulators, primary screen, NOX inhibitor project, cell-based, HEK293-NOX4, tetracycline-induced, Amplex Red fluorescence (AID 1160). The conditions noted are these: 45 min, higher = more signal, called active from +8 up or from −8 down.
For experiment [20], the target named is NADPH oxidase 5 (Homo sapiens) (UniProt Q96PH1). The experiment is described as follows: NOX5-dependent H2O2 signal modulators, primary screen, NOX inhibitor project, cell-based, HEK293-NOX5, Amplex Red fluorescence (AID 1161). The conditions noted are these: HEK293-NOX5, ionomycin, 45 min, higher = more signal.
Chain of NADPH oxidase 5 (Homo sapiens) (Q96PH1 whole entry, looked up): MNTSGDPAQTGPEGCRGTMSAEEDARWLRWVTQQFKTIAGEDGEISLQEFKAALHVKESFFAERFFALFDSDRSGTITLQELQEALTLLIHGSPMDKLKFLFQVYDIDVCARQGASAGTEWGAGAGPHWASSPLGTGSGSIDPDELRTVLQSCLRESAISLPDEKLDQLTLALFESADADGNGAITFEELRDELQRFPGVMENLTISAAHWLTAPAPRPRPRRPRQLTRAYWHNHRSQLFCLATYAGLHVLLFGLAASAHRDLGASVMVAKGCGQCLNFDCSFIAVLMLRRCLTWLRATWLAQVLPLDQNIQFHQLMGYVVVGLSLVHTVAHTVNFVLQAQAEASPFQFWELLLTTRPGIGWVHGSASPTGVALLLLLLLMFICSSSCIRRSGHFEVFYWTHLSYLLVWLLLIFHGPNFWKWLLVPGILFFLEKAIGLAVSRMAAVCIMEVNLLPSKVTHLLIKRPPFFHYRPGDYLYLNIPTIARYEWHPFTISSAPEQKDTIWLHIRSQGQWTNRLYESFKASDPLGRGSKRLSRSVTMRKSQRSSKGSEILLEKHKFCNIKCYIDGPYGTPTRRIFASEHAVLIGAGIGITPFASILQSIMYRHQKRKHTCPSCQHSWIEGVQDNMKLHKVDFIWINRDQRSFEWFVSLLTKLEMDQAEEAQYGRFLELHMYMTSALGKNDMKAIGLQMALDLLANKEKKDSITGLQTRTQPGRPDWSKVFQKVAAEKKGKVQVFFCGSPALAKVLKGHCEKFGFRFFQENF

Chain of Torsin-1A (Homo sapiens) (O14656 whole entry, looked up): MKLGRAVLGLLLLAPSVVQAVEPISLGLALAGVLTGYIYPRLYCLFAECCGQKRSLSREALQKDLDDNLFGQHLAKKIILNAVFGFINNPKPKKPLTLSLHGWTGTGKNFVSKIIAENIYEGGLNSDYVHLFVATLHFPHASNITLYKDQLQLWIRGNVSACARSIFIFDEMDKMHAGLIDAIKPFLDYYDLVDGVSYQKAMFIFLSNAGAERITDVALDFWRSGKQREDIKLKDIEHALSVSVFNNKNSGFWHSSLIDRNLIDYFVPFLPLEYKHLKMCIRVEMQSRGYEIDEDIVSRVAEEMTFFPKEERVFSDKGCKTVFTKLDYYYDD
Chain of NADPH oxidase 4 (Homo sapiens) (Q9NPH5 whole entry, looked up): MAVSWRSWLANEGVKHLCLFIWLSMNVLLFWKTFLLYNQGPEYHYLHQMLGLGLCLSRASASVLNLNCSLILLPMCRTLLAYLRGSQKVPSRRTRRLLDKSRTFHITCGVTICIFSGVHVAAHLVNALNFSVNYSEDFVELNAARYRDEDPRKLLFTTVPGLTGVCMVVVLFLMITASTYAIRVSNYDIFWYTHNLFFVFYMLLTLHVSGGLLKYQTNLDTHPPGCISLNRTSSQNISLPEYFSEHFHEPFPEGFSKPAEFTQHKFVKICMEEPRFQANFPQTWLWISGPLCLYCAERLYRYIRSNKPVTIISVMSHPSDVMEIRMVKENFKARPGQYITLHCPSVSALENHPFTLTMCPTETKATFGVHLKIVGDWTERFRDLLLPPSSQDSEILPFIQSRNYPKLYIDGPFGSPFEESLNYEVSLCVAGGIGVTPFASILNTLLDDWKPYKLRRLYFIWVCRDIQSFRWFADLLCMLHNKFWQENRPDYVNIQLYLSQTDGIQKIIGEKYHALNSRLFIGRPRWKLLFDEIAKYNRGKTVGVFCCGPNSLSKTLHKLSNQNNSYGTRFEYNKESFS
Chain of NADPH oxidase 2 (Homo sapiens) (P04839 whole entry, looked up): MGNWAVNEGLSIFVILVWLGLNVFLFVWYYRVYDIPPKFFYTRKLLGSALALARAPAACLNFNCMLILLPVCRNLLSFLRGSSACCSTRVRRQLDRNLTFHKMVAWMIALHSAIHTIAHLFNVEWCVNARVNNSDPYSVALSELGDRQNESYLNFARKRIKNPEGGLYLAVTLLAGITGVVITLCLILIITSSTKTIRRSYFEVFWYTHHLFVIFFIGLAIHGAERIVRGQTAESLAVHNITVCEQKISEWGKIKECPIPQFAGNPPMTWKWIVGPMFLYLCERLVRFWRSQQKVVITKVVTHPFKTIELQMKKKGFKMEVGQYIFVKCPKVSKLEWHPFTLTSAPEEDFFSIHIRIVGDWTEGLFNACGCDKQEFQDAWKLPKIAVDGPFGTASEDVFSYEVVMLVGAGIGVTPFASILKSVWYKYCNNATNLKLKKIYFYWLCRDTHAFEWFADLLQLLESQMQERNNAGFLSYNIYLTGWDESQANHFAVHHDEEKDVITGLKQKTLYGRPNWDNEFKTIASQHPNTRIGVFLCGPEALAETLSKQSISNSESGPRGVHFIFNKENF

Consider `NCCCCCNC(=O)[C@H]1C[C@H]2C(=O)N3CCC[C@H]3C(=O)N2[C@H]1c1cccc(OCCO)c1`, for which the composite z-score in experiment [1] turned out to be 0.444; in experiment [6], 0.812; in [7] it was 0.0792; with Torsin-1A (Homo sapiens) [8] it was 1.05; with Torsin-1A (Homo sapiens) [9], 0.264; in experiment [10], 0.148. Also, the composite z-score in experiment [12] turned out to be 0.984. Moreover, the z-score in experiment [2] is -0.0422 (inactive); in experiment [3], 0.294 (inactive); in experiment [4], 0.143 (inactive); in experiment [5] it was -0.0024 (inactive); in experiment [11], -0.068 (inactive); in experiment [13] it was 3.03 (inactive). The z-score is 0.598 (inactive) in experiment [14]; 0.428 (inactive) in [15]; 0.301 (inactive) in [16]; -0.413 in experiment [17]; 2.6 (inactive) in [18]; 0.413 (inactive) in experiment [19]. The z-score in [20] worked out at 2.48.

For the molecule `CCCCC(O)C1C=CC2C(=O)N(C)C(=O)C2N1N(c1ccccc1)c1ccccc1` (stereo not given), the composite z-score in [1] amounted to 0.29; in experiment [6] it was 0.971; in experiment [7], 0.0075; with Torsin-1A (Homo sapiens) [8], 0.14; with Torsin-1A (Homo sapiens) [9] it was 0.464; in experiment [10], 0.471. Further, the composite z-score in [12] was found to be 0.475. Further, the z-score in experiment [2] is -0.975 (inactive); in [3], 0.092 (inactive); in experiment [4], 1.59 (inactive); in experiment [5], 0.281 (inactive); in [11], -2.15 (inactive); in experiment [13], 3.81 (inactive). Further, the z-score in [14] is 1 (inactive); in experiment [15], 1.3 (inactive); in experiment [16], 0.951 (inactive); in experiment [17], -1.05; in experiment [18], -0.334 (inactive); in experiment [19] it was -1.98 (inactive). For the same molecule, the z-score in experiment [20] is -0.376.

Turning to `C=C(COC)C(=O)CC[C@@H](OC(C)=O)c1cccc(OCCO)c1`, the composite z-score is -0.124 in experiment [1]; -1.07 in [6]; -0.128 in [7]; 0.672 in the experiment with Torsin-1A (Homo sapiens) [8]; -0.708 in the experiment with Torsin-1A (Homo sapiens) [9]; 0.358 in [10]. In addition, the composite z-score in experiment [12] is -0.152. The z-score was -0.3 (inactive) in [2]; 0.423 (inactive) in experiment [3]; 3.3 (inactive) in experiment [4]; 2.95 (inactive) in [5]; 0.0328 (inactive) in [11]; 4.13 (inactive) in experiment [13]. Further, the z-score was 1.11 (inactive) in experiment [14]; 0.864 (inactive) in experiment [15]; 0.529 (inactive) in [16]; -0.487 in experiment [17]; 0.212 (inactive) in [18]; -1.01 (inactive) in experiment [19]. The z-score in [20] was -1.06.

Turning to `C=CCC(OC(C)=O)[C@@H]1[C@@H](N(Cc2cccc3ccccc23)C(=O)Cc2ccc(F)cc2)c2cc(OCCCO)ccc2N1C(=O)c1ccc2ccccc2c1` (stereo not given in full), the composite z-score in experiment [1] is 0.107; in experiment [6], 0.0722; in [7], -0.0774; in the experiment with Torsin-1A (Homo sapiens) [8], -0.035; with Torsin-1A (Homo sapiens) [9], -0.183; in experiment [10], 0.508. The same molecule registered a composite z-score in [12] of 0.23. For the same molecule, the z-score is -0.156 (inactive) in experiment [2]; -1.04 (inactive) in [3]; -0.724 (inactive) in experiment [4]; 1.06 (inactive) in experiment [5]; 0.978 (inactive) in experiment [11]; 1.06 (inactive) in experiment [13]. Moreover, the z-score in experiment [14] was 0.479 (inactive); in [15] it was 0.51 (inactive); in experiment [16] it was 0.484 (inactive); in experiment [17] it was 0.336; in experiment [18], -1.5 (inactive); in [19] it was 0.344 (inactive). In addition, the z-score in experiment [20] came out at 0.453.
